Measured values taken from the supplement of paper PMC7156485.
± gives the standard deviation of the averaged measurements.

Tests used:
Settings in all cases: concentration: 10 µM; 24 h
HCC1569 [1] = experiment: cell number relative to DMSO (% of DMSO); higher = more cells (less growth inhibition / toxicity)
Method in brief: (§1)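 For HCC1569 and TDF cells, compounds at 10 µM were applied for 24 h at 37 °C in triplicate in 384-well plates. Cells were fixed in 3.7% formaldehyde, stained for H1.0 and with DAPI, and imaged at ×10 over six fields per well. The endpoint, H1.0 nuclear intensity or cell number, is shown as percent of the plate control using the median of replicates. Positional effects were smoothed for HCC1569 only.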

TDF [2] = experiment: as above
Method in brief: as §1

TDF [3] = experiment: H1.0 immunofluorescence intensity relative to DMSO (% of DMSO); higher = stronger H1.0 induction, active = 120 or more
Method in brief: as §1

HCC1569 [4] = experiment: H1.0 immunofluorescence intensity relative to DMSO (% of DMSO); higher = stronger H1.0 induction, active = 140 or more
Method in brief: as §1
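Wherever H1.0 immunofluorescence intensity relative to DMSO is given: TDF is a line of transformed human dermal fibroblasts of mesenchymal origin.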
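Wherever cell number relative to DMSO is given: TDF denotes transformed human dermal fibroblasts of mesenchymal origin.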

Compound | cell number (HCC1569 [1]) | cell number (TDF [2]) | H1.0 immunofluorescence intensity (TDF [3]) | H1.0 immunofluorescence intensity (HCC1569 [4])
O=C(O)C=CC(=O)O.O=C(O)C=CC(=O)O.OCCOCCN1CCN(C2=Nc3ccccc3Sc3ccccc32)CC1 [Quetiapine Fumarate] | 99.3 | 97.8 | 94.5 (inactive) | 100 (inactive)
CCCCCOC(=O)Nc1nc(=O)n(C2OC(C)C(O)C2O)cc1F (centres undefined) [Capecitabine] | 102 | 98.9 | 101 (inactive) | 95.7 (inactive)
C#CC1(O)CCC2C3CCC4=CC(=O)CCC4C3CCC21C (centres undefined) [Norethindrone] | 96.5 | 91 | 99.5 (inactive) | 109 (inactive)
CCCCCCCCCCCCCCCC(=O)NC(COP(=O)(O)O)C(=O)O (centres undefined) | 102 | 109 | 92 (inactive) | 98.9 (inactive)
CC(=O)OCC1(O)CC23CCC4c5ccoc5C=CC4(C)C2CCC1C3 (centres undefined) [Kahweol Acetate] | 103 | 95.3 | 105 (inactive) | 98.9 (inactive)
CS(=O)(=O)c1ccc(C2=C(c3ccccc3)C(=O)OC2)cc1 [Rofecoxib] | 98.3 | 88.9 | 98.4 (inactive) | 111 (inactive)
CCC=CCC=CCC=CCCCCCCCCCC(=O)O [Eicosatrienoic acid] | 101 ± 2.8 | 96.7 ± 14 | 100 (inactive) | 99.5 (inactive)
Nc1ccc(CCNc2ncnc3c2ncn3C2OC(CO)C(O)C2O)cc1 (centres undefined) [N6-2-(4-Aminophenyl)ethyladenosine] | 101 | 109 | 85.9 (inactive) | 94 (inactive)
CC(=O)NCCc1c(Cc2ccccc2)[nH]c2ccccc12 [N-[2-(2-benzyl-1H-indol-3-yl)ethyl]acetamide] | 101 | 92.4 | 104 (inactive) | 98.9 (inactive)
Cl.O=C1CC2(CCCC2)CC(=O)N1CCCCN1CCN(c2ncccn2)CC1 [Buspirone hydrochloride] | 97.6 | 96.8 | 94.3 (inactive) | 97 (inactive)
CCCCCC#CCC#CCC#CCC#CCCCC(=O)O | 104 | 96.2 | 98.2 (inactive) | 101 (inactive)
COc1cc2c(cc1CC=C(C)C)C(=O)CC(c1ccc(O)cc1)O2 (centres undefined) [Bavachinin A] | 103 | 104 | 99.5 (inactive) | 96.7 (inactive)
Cc1cc(C)c(C=C2C(=O)Nc3ccccc32)[nH]1 [VEGF Receptor 2 Kinase Inhibitor III] | 100 | 105 | 91.1 (inactive) | 108 (inactive)
CCCn1c(=O)c2c(ncn2C)n(CCC)c1=O [1,3-Dipropyl-7-methylxanthine] | 99.5 | 101 | 93.1 (inactive) | 94.8 (inactive)
CC(Cc1ccc(O)c(O)c1)(NN)C(=O)O (stereo not drawn) [S-(-)-Carbidopa] | 106 | 112 | 91.7 (inactive) | 90 (inactive)
Nc1nccc(-c2c(-c3ccc(F)cc3)ncn2C2CCNCC2)n1 | 84.5 | 89.4 | 88.6 (inactive) | 143 (active)
